Screens from PubChem.
NALP3 yeast inh = blocks the NALP3 inflammasome reconstituted in yeast | Yeast reconstituted NLRP3/ASC/caspase-1, beta-gal luminescence, 24 h | actives 0.39% (n = 330,000) | inhibition, % at 10 µM;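 active = inhibition of 50% or more; inactive = inhibition below 50%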
NALP1 yeast inh = NALP1 inhibition; inhibition, % at 10 µM; AID 2071; actives 0.61% (n = 280,000); S. cerevisiae NALP1/ASC/caspase-1 growth, X-gal OD620, 72 h; in the data active = inhibition mostly above about 24%, no sharp cut-off; inactive = mostly below about 32%
tim10-1 inh = tim10-1 yeast growth inhibition; S. cerevisiae tim10-1 ts strain growth, BacTiter-Glo, 24 h; inhibition, % at 20 µM; actives 2.2% (n = 330,000); AID 463190;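 active = inhibition of at least 40%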;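 note: mutant grown at 25 °C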
TIM10 inh = inhibits growth of TIM10 yeast strain; AID 463195; inhibition, % at 10 µM; actives 1.4% (n = 330,000); S. cerevisiae TIM10 strain growth, BacTiter-Glo luminescence, 24 h;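 active = inhibition of 40% or more at the single tested concentration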;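 note: wild-type TIM10 isogenic control strain grown at permissive 25 °C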
tim23-1 inh = inhibits growth of tim23-1 mutant yeast | S. cerevisiae tim23-1 growth, BacTiter-Glo luminescence, 24 h | inhibition, % at 20 µM | actives 1.3% (n = 330,000);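 active = growth inhibition of the mutant yeast at or above 50%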;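 note: temperature-sensitive mutant grown at 25 °C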
tim10 confirm = TIM10 yeast growth inhibition, confirmed | actives 63% (n = 4,600) | shares compounds with TIM10 inh | AID 463215 | S. cerevisiae tim10 strain growth, BacTiter-Glo luminescence, 24 h | inhibition, % at 10 µM;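 active = inhibition of yeast growth at or above a set limit in either of two replicates at 10 µM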; note: this counterscreen used the strain with wild-type TIM10
tim23-1 confirm = confirmation of tim23-1 mutant yeast growth inhibitors | inhibition, % at 20 µM | actives 83% (n = 4,400) | S. cerevisiae tim23-1 growth, BacTiter-Glo luminescence, 24 h | shares compounds with tim23-1 inh | AID 463218;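 active = inhibition above about 39% in either of two replicate wells at 20 µM, limit read from the data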;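 note: temperature-sensitive tim23-1 mutant grown at 25 °C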
Of the large screens only hits and unclear results are named; the others gave an inactive call (follow-up assays come after a bar, where shown). An excerpt weighted towards active compounds, which were near 4% of everything screened.

COc1ccc(C(=O)Nc2ccc3ccccc3c2)c(OC)c1	TIM10 inh 57, tim23-1 inh 60 | tim10 confirm 62 | tim23-1 confirm 80
CC1Cn2c(nc(=O)c3c2NCN(CCc2ccccc2)C3)S1 (centres undefined)	none
O=Cc1ccccc1OCCOc1ccc([N+](=O)[O-])cc1	TIM10 inh 76, tim23-1 inh 58 | tim10 confirm 68 | tim23-1 confirm 90
CC(=O)c1c(N2CCCCC2)nc(=S)n(-c2ccccc2)c1C	none
CC1CCCCN1C(=S)NC(=O)c1cc(Br)ccc1Cl (centres undefined)	TIM10 inh 41.0, tim23-1 inh 54.5 (no result: NALP1 yeast inh) | tim10 confirm 44.0 | tim23-1 confirm 50.5
N#C/C(=C\c1ccccc1)C(=O)N1CCN(c2ccccc2F)CC1	TIM10 inh 47.2, tim23-1 inh 66.4 | tim10 confirm 44.5 | tim23-1 confirm 48.5
COc1ccc(N=Cc2cc(Cc3ccccc3Cl)cc([N+](=O)[O-])c2O)cc1OC	TIM10 inh 60.2, tim23-1 inh 80.4 | tim10 confirm 48.1 | tim23-1 confirm inactive
CSC1=NC(=O)/C(=C\c2cccc3ccccc23)S1	TIM10 inh 41.5, tim23-1 inh 76.1 | tim10 confirm inactive | tim23-1 confirm 51.3
O=C(CCCSc1nnnn1-c1cccc2ccccc12)c1ccc(F)cc1	none
Cc1[nH]c2c(C)cccc2c1CCNC(=O)c1ccc2c(c1[N+](=O)[O-])C(=O)c1ccccc1C2=O	none
COc1ccc(C2=NNC(c3cccnc3)=Nc3ccccc32)cc1	none
CCC1CCCCN1C(=S)NC(=O)c1cc(Br)ccc1Cl (centres undefined)	TIM10 inh 52.8, tim23-1 inh 57.7 (no result: NALP1 yeast inh) | tim10 confirm 51.9 | tim23-1 confirm 53.2
O=C(NCCO)/C(=C\c1ccc([N+](=O)[O-])o1)NC(=O)c1ccccc1	none
CCCCOc1ccc(/C=C/C(=O)N(CC)CC(=O)Nc2ccc3c(c2)OCCO3)cc1OC	none (no result: NALP1 yeast inh)
Cc1cc(C)nc(SCc2ccc(C(=O)N/N=C/c3cccc(O)c3O)cc2)n1	TIM10 inh 56.0, tim23-1 inh 60.5 | tim10 confirm 47.0 | tim23-1 confirm 56.5
CCCOc1ccc(C(=O)CCNC(Cc2c[nH]c3ccccc23)C(=O)O)cc1 (centres undefined)	TIM10 inh 49.1, tim23-1 inh 73.7 | tim10 confirm 37.2 | tim23-1 confirm inactive
CCC(C)c1ccccc1NC(=S)NC(=O)c1ccco1 (centres undefined)	TIM10 inh 40.9, tim23-1 inh 53.8 | tim10 confirm inactive | tim23-1 confirm inactive
O=C(Nc1cccc(Cl)c1)N1CCCC1	TIM10 inh 47.0, tim23-1 inh 50.6 | tim10 confirm inactive | tim23-1 confirm 73.2
COc1ccc2cc3cc(C(=O)N4CCN(Cc5ccc6c(c5)OCO6)CC4)oc3nc2c1	TIM10 inh 40, tim23-1 inh 68 | tim10 confirm inactive | tim23-1 confirm 83
CCOC(=O)C1CCN(C(=O)c2cc3cc4ccc(OC)cc4nc3o2)CC1	TIM10 inh 41, tim23-1 inh 68 | tim10 confirm 37 | tim23-1 confirm 67
COc1ccc(N=C(NN)c2ccc3ccccc3n2)cc1	none
O=C(CCCOc1ccc(Cl)cc1Cl)N/N=C/c1ccc(Cl)cc1	none
CN(C(=O)CN1C(=O)c2ccccc2S1(=O)=O)C1CCCCC1	none (no result: NALP1 yeast inh)
NC(=S)N/N=C\c1ccccc1OCc1ccccc1	TIM10 inh 41, tim23-1 inh 53 | tim10 confirm inactive | tim23-1 confirm inactive
Cc1cccc(OCCCn2c(CO)nc3ccccc32)c1	none (no result: NALP1 yeast inh)
COC(=O)/C(=C(/F)Sc1cc(C)c(O)c(C)c1)C(F)(F)F	TIM10 inh 42.4, tim23-1 inh 53.6 | tim10 confirm inactive | tim23-1 confirm 51.9
CCOC(=O)c1sc2ccccc2c1OC(=O)c1ccccc1OC	TIM10 inh 48.5, tim23-1 inh 53.8 | tim10 confirm 44.4 | tim23-1 confirm 50.2
Cc1cc(C(=O)Nc2ccc(Cl)cc2)n(-c2ccccc2)n1	none
CCOc1ccc(C2=NNC(c3cccs3)=Nc3ccc(OCC)cc32)cc1	TIM10 inh 52, tim23-1 inh 55 | tim10 confirm 44 | tim23-1 confirm 68
CCOc1ccc(C(C(=O)NCC2CCCO2)N(C(=O)c2snc(C(N)=O)c2N)c2ccc3c(c2)OCCO3)cc1 (centres undefined)	none
NC(=O)CN1CCN(c2nc(-c3ccc(F)cc3)cs2)CC1	none
Cc1ccc(CNC(=O)c2ccc3c(c2)NC(=O)CS3)cc1	none
CC(C)c1nnc(NC(=O)CN2C(=O)c3ccccc3C2=O)s1	none
Cc1ccc(O)c(N=NC2=C(O)CC(C)(C)CC2=O)c1	TIM10 inh 42.8, tim23-1 inh 61.4 | tim10 confirm inactive | tim23-1 confirm 52.2
O=C(N/N=C/c1c(O)ccc2ccccc12)c1cccc(C(F)(F)F)c1	TIM10 inh 43, tim23-1 inh 56 | tim10 confirm inactive | tim23-1 confirm 44
CN1/C(=C\C(=O)c2cccs2)C(C)(C)c2ccccc21	none
N/C(Cc1ccc([N+](=O)[O-])cc1)=N\OC(=O)c1ccc(Br)cc1	TIM10 inh 91.5, tim23-1 inh 83.2 | tim10 confirm 94.5 | tim23-1 confirm inactive
C=CCSc1nc(O)c(CC)c(=O)n1C(C)CC (centres undefined)	none
Cn1c(SCc2cccc([N+](=O)[O-])c2)nc2c(c1=O)SCC2	none
O=C(c1ccco1)N1CCN(c2nnc(-c3ccccc3)c3ccccc23)CC1	tim23-1 inh 51 | tim10 confirm inactive | tim23-1 confirm inactive
O=[S@]1Oc2ccccc2-c2ccccc21	TIM10 inh 57.6, tim23-1 inh 69.1 (no result: NALP1 yeast inh) | tim10 confirm 76.1 | tim23-1 confirm inactive
COc1ccc(OC)c(S(=O)(=O)n2nnc3cc(Cl)ccc32)c1	none
c1ccc(CCOn2ccnc2)cc1	none
O=C(O)CCN1C(=O)/C(=C\c2ccncc2)SC1=S	none
Cc1cccc(C(=O)OCC(=O)Nc2c(C)n(C)n(-c3ccccc3)c2=O)c1O	none (no result: NALP1 yeast inh)
Cc1noc(C)c1C(=O)N(CC(C)C)c1nc2ccccc2s1	none
O=C(Nc1ccc(N2CCOCC2)nc1)c1cccs1	TIM10 inh 55.0, tim23-1 inh 50.4 | tim10 confirm 43.3 | tim23-1 confirm 68.0
CCOCCCNS(=O)(=O)c1ccc2c(c1)oc(=O)n2CC(=O)OCC	none (no result: NALP1 yeast inh)
COc1ccccc1C1CCN(c2cc(O)ccc2[N+](=O)[O-])CC1	TIM10 inh 48, tim23-1 inh 60 | tim10 confirm 43 | tim23-1 confirm 60
CSc1nc2ccc(NC(=O)c3ccc(Cl)s3)cc2s1	none
